Measurements reported in PubChem BioAssay (NCATS).
Inconclusive results are not listed. Values without a mark were called inactive. Calls of active or inactive are those of the source. Calls come from the whole dose curve; as a rule, active = well fitted cell-killing curve with a large enough effect; inconclusive = small, poorly fitted or top-dose-only effect; inactive = no such curve, though single readings can be large or run the other way.

Assay: qHTS of pediatric cancer cell lines to identify multiple opportunities for drug repurposing: Primary screen for NB-EBc1 cells (AID 1347095)
Conditions: NB-EBc1 neuroblastoma viability, CellTiter-Glo luminescence, 48 h; series mostly up to 46 µM; activity change, negative = cytotoxic: at the top concentration
Text: Drug repurposing or repositioning has been offered as a strategy for drug development in oncology programs. This approach has special potential for childhood cancers and other rare or orphan diseases, where the expected return on new drug development has been a disincentive to pharmaceuticals. […] In this project we exploit the poly-pharmacology of drugs to discover new indications via phenotypic screening of a panel of 19 well-characterized cell lines derived from solid tumors seen in children and adolescents. The goal is to identify approved drugs with previously unrecognized anticancer properties that has the potential to reveal new mechanisms and biological processes involved in carcinogenesis or drug resistance. We employed a titration-based paradigm (quantitative high-throughput screening or qHTS), where all compounds were tested at multiple concentrations for their effect on cell viability. Concentration-response curves (CRCs) were derived directly from the primary screen, and both potency and efficacy values were used to identify compounds with robust bioactivity profiles. We screened the NIH Chemical Genomics Center (NCGC) Pharmaceutical Collection (NPC) and Mechanism Interrogation Plate (MIPE) small molecule collections of approved and investigational compounds against these cell lines; and measured metabolically active cells after 48 hours of compound treatment as a proxy for cell viability. […] Assay Submitter: Nathalia J. Martinez, National Center for Advancing Translational Sciences, National Institutes of Health, Rockville, MD, USA; email: natalia.martinez@nih.gov Shen, M et al. Quantitative high-throughput phenotypic screening of pediatric cancer cell lines identifies multiple opportunities for drug repurposing. Oncotarget 2017 Dec 19;9(4):4758-4772. PMID 29435139.
The cells were obtained from University of North Carolina (UNC), Pediatric Preclinical Testing Program (PPT), and Coriell Institute (CI). qHTS cell viability assay: Cells were assayed in growth media at a density of 500-1,000 cells/well. Five microliters of cells were dispensed into 1,536-well, white, solid-bottom, TC-treated plates (Greiner Bio One) using a multidrop dispenser and incubated at 37 degrees C, 5% CO2, under a humidified atmosphere for 5 hours. Twenty-three nanoliters of compounds and controls (neutral control DMSO or positive control bortezomib at final concentration of 2.3 µM) were subsequently transferred by Kalypsys pintool. For primary screens, the MIPE collection was tested at 11-point dilutions (final concentrations range from 0.78 nM to 46 µM) and the NPC collection at 8-point dilutions (final concentrations range from 0.59 nM to 46 µM). Compounds tested in follow-up screens were assayed at 11-point dilutions. Cells were incubated for 48 hours, followed by addition of 3 µL of CellTiter-Glo (Promega). After a 15 min incubation at room temperature, samples were analyzed for luminescence intensity using a ViewLux High-throughput CCD imager equipped with clear filters.
Potency is the fitted concentration of half-maximal effect.

SMILES | Potency | activity change, negative = cytotoxic [%]
CN1CCCN(C(=O)c2cccc(-c3ccc(C=C4C(=O)Nc5ccc(Cl)cc54)o3)c2)CC1 | 3320 nM (active) | 
Cc1cc(O)c2c(c1)C(=O)c1cccc(O)c1C2=O |  | 15.9
C[C@H](CCC(=O)O)[C@H]1CC[C@H]2[C@@H]3[C@H](O)C[C@@H]4C[C@H](O)CC[C@]4(C)[C@@H]3CC[C@]12C |  | 12.4
COC[C@H](NC(=O)c1cnc(C)s1)C(=O)N[C@@H](COC)C(=O)N[C@@H](Cc1ccccc1)C(=O)[C@@]1(C)CO1 | 83.3 nM (active) | 
CCOC(=O)N1CCN([N+]([O-])=NOc2ccc([N+](=O)[O-])cc2C#N)CC1 | 5260 nM (active) | 
FC(F)c1nc2ccccc2n1-c1nc(N2CCOCC2)nc(N2CCOCC2)n1 | 662 nM (active) | 
OCCN1C[C@H](O)[C@@H](O)[C@H](O)[C@@H]1CO |  | 17.5
NC(=O)c1ncn([C@@H]2O[C@H](CO)[C@@H](O)[C@@H]2O)c1O |  | 18.4
Cn1cc(-c2ccc3ncc(Cc4ccc5ncccc5c4)n3n2)cn1 |  | 1.98
CCc1c(O)cc(O)c(C(=O)c2ccc(OCCN3CCOCC3)c(OC)c2)c1CC(=O)N(CCOC)CCOC | 4180 nM (active) | 
CCOC(=O)C1=C(C)NC(=S)NC1c1cccc(O)c1 (stereo not given) | 264 nM (active) | 
Cc1ccc([N+](=O)[O-])cc1S(=O)(=O)N(C)N=Cc1cnc2ccc(Br)cn12 | 935 nM (active) | 
CCCCCCCCc1ccc(CCC(N)(CO)CO)cc1 | 16600 nM (active) | 
COc1cc(OC)c(NC(=O)Nc2cc(C)on2)cc1Cl |  | 33.6
CC(=O)N[C@H]1[C@@H]([C@H](O)[C@H](O)CO)OC(C(=O)O)=C[C@@H]1N=C(N)N |  | 0.58
COc1cc(C(=O)NC2CCN(C)CC2)ccc1Nc1ncc2c(n1)N(C1CCCC1)CCC(=O)N2C(C)C | 662 nM (active) | 
COc1cc2c(cc1O)CCC1C2CC[C@@]2(C)C1CC[C@@H]2O (stereo not given in full) | 526 nM (active) | 
CC(C)Oc1ccc(C(=O)N[C@H](CNC(=O)CN(C)C)Cc2ccc(-c3cn4cccc([C@H](C)O)c4n3)cc2)cc1Cl | 372 nM (active) | 
CN(C)c1ccc2cc(C(=O)N[C@@H](CCCN=C(N)CCl)C(=O)NCc3ccccc3)ccc2c1 | 23500 nM (active) | 
CCCNC(=O)[C@H]1O[C@H]1C(=O)N[C@H](C(=O)N1CCC[C@@H]1C(=O)OC)C(C)CC (stereo not given in full) | 16600 nM (active) | 

SMILES | Potency | activity change, negative = cytotoxic [%]
Cc1onc(-c2ccccc2)c1C(=O)N[C@@H]1C(=O)N2[C@@H](C(=O)O)C(C)(C)S[C@@H]12 |  | 14.6
CC(C)N(CC[C@H](c1ccccc1)c1cc(CO)ccc1O)C(C)C |  | 1.76
NC(=O)N1CCC(CC(=O)N2CCC([C@H]3c4ncc(Br)cc4CCc4cc(Cl)cc(Br)c43)CC2)CC1 | 13200 nM (active) | 
Oc1cc(-c2nc(-c3ccccc3)[nH]c2-c2ccncc2)ccc1Cl | 3720 nM (active) | 
COc1ccc(Nc2cc(-c3cnc(N)nc3)nc(N3CCOCC3)n2)cn1 | 2960 nM (active) | 
CCN(C(=O)c1c(O)c2c(Cl)cccc2n(C)c1=O)c1ccccc1 |  | -4.44
O=C(C=Cc1ccc(CN(CCO)CCc2c[nH]c3ccccc23)cc1)NO | 148 nM (active) | 
Cc1cnc(Nc2ccc(N3CCN(C)CC3)cc2)nc1Nc1cccc(S(=O)(=O)NC(C)(C)C)c1 | 1870 nM (active) | 
COc1cc([C@@H]2c3cc4c(cc3[C@H](O)[C@H]3COC(=O)[C@@H]23)OCO4)cc(OC)c1OC | 20.9 nM (active) | 
O=C1c2c(O)cccc2[C@@H]([C@@H]2O[C@H](CO)[C@@H](O)[C@H](O)[C@H]2O)c2cc(CO)cc(O)c21 |  | 9.7
Cn1cc(C2=C(c3c4n(c5ccccc35)CCC(CN)C4)C(=O)NC2=O)c2ccccc21 (stereo not given) | 18700 nM (active) | 
CCc1ccc(C(=O)Nc2cc(CN3CCN(C)CC3)cc(C(F)(F)F)c2)cc1C#Cc1cnc2ccnn2c1 | 11800 nM (active) | 
Cn1cc(C=CC(=O)c2cccc(F)c2)cc1C=CC(=O)NO |  | -15
C[C@H](NC(=O)C(C#N)=Cc1cccc(Br)n1)c1ccccc1 | 7430 nM (active) | 
Nc1nc(=O)n([C@H]2CSC(CO)O2)cc1F (stereo not given in full) |  | 2.39
O=c1[nH]c(=O)n([C@H]2C[C@@H](O)[C@@H](CO)O2)cc1C=CBr |  | 5.07
O=C1c2cccc(O)c2C(=O)c2c(O)cc(CO)cc21 |  | 4.65
O=C1NC(=O)[C@@H](c2cn3c4c(cccc24)CCC3)[C@H]1c1c[nH]c2ccccc12 | 46.9 nM (active) | 
CN[C@H](CC(C)C)C(=O)N[C@H]1C(=O)N[C@@H](CC(N)=O)C(=O)N[C@@H]2C(=O)N[C@H]3C(=O)N[C@H](C(=O)N[C@H](C(=O)O)c4cc(O)cc(O)c4-c4cc3ccc4O)[C@H](O)c3ccc(c(Cl)c3)Oc3cc2cc(c3O[C@@H]2O[C@H](CO)[C@@H](O)[C@H](O)[C@@H]2O[C@H]2C[C@](C)(N)[C@H](O)[C@H](C)O2)Oc2ccc(cc2Cl)[C@H]1O |  | 5.84
NS(=O)(=O)OC[C@@H]1C[C@@H](n2ccc3c(N[C@H]4CCc5ccccc54)ncnc32)C[C@H]1O | 132 nM (active) | 
